# PubChem BioAssay (Tox21)
# Records with an inconclusive call do not appear. Values without a mark were called inactive. The call rests on the fitted dose curve; in most records, active means well fitted curve in the direction sought with a large enough effect in the signal ratio in the repeat runs (not every such curve was filed as active); inconclusive means weak or mixed curves, or a change in a side signal; inactive means no such curve, though single readings can be large or run the other way; the % refers to the signal ratio.
# Assay: qHTS assay to identify small molecule agonists of the NFkB signaling pathway (AID 1159509)
# Conditions: NFkB-bla ME-180 cells, beta-lactamase FRET ratio, 5 h; series mostly up to 61 µM; activation: at the top concentration
# Text: National Center for Advancing Translational Sciences [NCATS]
# NIH Chemical Genomics Center [NCGC]
# U.S. Environmental Protection Agency [EPA]
# National Institutes of Environmental Health Sciences [NIEHS]
# National Toxicology Program [NTP]
# U.S. Food and Drug Administration [FDA]
# Transcription factors and their stimulated target gene expression play pivotal roles across many cellular processes including responses to environmental stimuli. Proper regulation of associated pathways is critical to maintain cell health and function. Constitutive activation of transcription factor pathways has been implicated in tumors as it may block cellular functions such as apoptosis and lead to invasion and metastasis. One important transcription factor that stimulates gene expression in response to cytokines, UV radiation, and other stimuli is nuclear factor-kappa B (NFkB). To measure activation of the NFkB pathway, the CellSensor NFkB-bla ME-180 cell line (Life Technologies, Carlsbad, CA) that stably expresses beta-lactamase reporter gene under the regulation of a NF-kB response element was used. This assay allows measurement of the NFkB pathway activity induced by compounds in a ME-180 cell line. This system quantitates NF-kB activity using a FRET-based assay system where beta-lactamase expression disrupts FRET, allowing for fluorescent measurement of activity. This cell line has been used to screen the Tox21 10K compound library and to identify compounds that induce the NFkB pathway activity.
# Tox21 Assay Protocol Summary:
# NFkB-bla ME-180 cells were dispensed at 2,000 cells/6 uL of assay medium per well into black wall/clear-bottom 1536-well plates using a Multidrop Combi (ThermoFisher Scientific, Waltham, MA) dispenser. After the assay plates were incubated at 37 C and 5% CO2 for an overnight, 23 nL of compounds dissolved in DMSO, positive controls or DMSO only was transferred to the assay plate by a Pintool station (Kalypsys, San Diego, CA). The assay plates were incubated at 37 C and 5% CO2 for 5 hr. One uL of LiveBLAzer B/G FRET substrate (Life Technologies) was added using a Flying Reagent Dispenser (Aurora Discovery, San Diego, CA) and the plates were incubated at room temperature for 1.5 hr. Fluorescence intensity (405 nm excitation, 460 nm and 530 nm emissions) was measured using an Envision plate reader (PerkinElmer, Shelton, CT).
# On the % scale 0 is the no-effect control and ±100 the full control effect.
row,Compound,activation
1,O=C1CCC(C2CCCCC2)CC1,-0.839%
2,CCNCCO,-0.285%
3,Cc1c(N)cccc1N,0.271% [at 78.8 µM]
4,CCCCOc1cc(C(=O)NCCN(CC)CC)c2ccccc2n1,0.409%
5,CCOC(=O)COc1ccc2c(c1)CC(NCC(O)c1cccc(Cl)c1)CC2 (stereo not given),0.724%
6,C[C@@H]1CN(c2c(F)c(F)c3c(=O)c(C(=O)O)cn(C4CC4)c3c2F)C[C@H](C)N1,0.464% [at 28.5 µM]
7,CC(C)C1=CC2=CC[C@@H]3[C@](C)(CCC[C@@]3(C)C(=O)O)[C@H]2CC1,1.48%
8,CCCCCCCCCCCCCCCCOP(=O)([O-])OCC[N+](C)(C)C,2.61%
9,c1ccc(CN(CC2=NCCN2)c2ccccc2)cc1,-0.0768%
10,C/C(=N\O)[C@@H](C)NCC(C)(C)CN[C@H](C)/C(C)=N/O,-0.644%
11,CC(=O)Oc1cc(C(C)C)c(OCCN(C)C)cc1C,0.975%
12,C=CCCC=C,0.337% [at 78.8 µM]
13,CCCCCCCCCC#N,-0.196%
14,NCCC(O)(P(=O)(O)O)P(=O)(O)O,-0.28%
15,CCN(CCCc1ccccc1)CCCc1ccccc1,0.788%
16,O=Cc1ccc(O)c(O)c1O,0.73%
17,CCCCCCCCOC(=O)CCCCCCCCC(=O)OCCCCCCCC,0.068%
18,CCOC(=O)NCCC[Si](OCC)(OCC)OCC,-0.234%
19,CC(C)CC(=O)OCc1ccccc1,1.26%
20,O=C1CCCCC1C1CCCCC1 (stereo not given),0.0066%

row,Compound,activation
1,NC/C=C/C(=O)O,-0.326%
2,Cc1cccc(C)c1NC(=O)CN1CCCCCC1,-0.287%
3,CCCCC1CCC(=O)O1 (stereo not given),-0.566%
4,O=C1C=CC(=O)O1,0.0426% [at 78.8 µM]
5,CCCCCCCCc1ccc(S(=O)(=O)O)cc1,1.29%
6,COc1cc(N)c(Cl)cc1C(=O)NC1CCN(Cc2ccccc2)CC1,-0.0527%
7,NCCCN1CCN(CCCN)CC1,0.0393%
8,CCOC(=O)c1ccccc1O,0.02%
9,Cc1cc2c(s1)Nc1ccccc1N=C2N1CCN(C)CC1,0.705%
10,CCCCCCn1c(=O)c2c(ncn2C)n(C)c1=O,-0.168%
11,CCc1nnc(NS(=O)(=O)c2ccc(N)cc2)s1,-0.147%
12,OCc1c2ccccc2cc2ccccc12,0.44% [at 78.8 µM]
13,COc1ccccc1OCC(O)COC(N)=O (stereo not given),0.005%
14,CC(C)O,-0.0197% [at 78.8 µM]
15,C=CCc1cc(OC)c(O)c(C(=O)NCCO)c1,-0.13%
16,CCOc1ccc(OCC)c(Cl)c1,0.303%
17,CCC(=O)Nc1ccc(O)cc1,-0.619%
18,CC1=C(O)C(=O)OC1C (stereo not given),-0.357%
19,COc1ccccc1N1CCN(CCCNc2cc(=O)n(C)c(=O)n2C)CC1,-0.115%
20,Cc1ccsc1C(=CCCN1CCC[C@@H](C(=O)O)C1)c1sccc1C,0.739%
